Reference: paper PMC10812921, “Transcriptional Coactivator BOB1 (OBF1, OCA-B) Modulates the Specificity of DNA Recognition by the POU-Domain Factors OCT1 and OCT2 in a Monomeric Configuration”

Assays:
POU1 (OCT1 POU domain) = POU1 (OCT1 POU domain) (human, UniProt P14859 260-458); experiment: EMSA-SELEX-seq; no BOB1; 20 mM Tris-HCl pH 7.6, 140 mM NaCl, 10% glycerol, 0.5 mM EDTA, 0.05% Triton X-100, 0.1 mg/mL BSA, 0.1 mg/mL poly(dI-dC), 5 mM DTT, room temperature, 20 min; high values mean tight binding; conditions: protein: recombinant; dsDNA, one strand shown
Procedure, shortened: (§1)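 With or without 28 ng coactivator protein, 30 ng of tagged POU-domain protein was combined with 300 ng of a PCR-amplified double-stranded random 35-nt library in 20 μL Tris–HCl pH 7.6 binding buffer for 20 min at RT. The protein came from E. coli BL21 and had been purified under denaturing conditions and renatured. Four rounds of cutting complex bands from native 6% PAGE, elution and PCR amplification preceded Illumina sequencing. The binding preference figure is the percentage of sequenced 8-mers matching a motif pattern.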

POU2 (OCT2 POU domain) = target: T1, POU2 (OCT2 POU domain) (human, UniProt P09086 175-386); experiment: as above; conditions: protein: recombinant; dsDNA, one strand shown
T1 sequence: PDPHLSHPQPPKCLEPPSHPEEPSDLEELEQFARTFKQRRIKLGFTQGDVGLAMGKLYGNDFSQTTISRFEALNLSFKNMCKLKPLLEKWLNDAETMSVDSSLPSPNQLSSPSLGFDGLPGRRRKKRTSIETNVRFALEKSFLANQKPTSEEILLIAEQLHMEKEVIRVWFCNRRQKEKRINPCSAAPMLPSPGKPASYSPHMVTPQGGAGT
Procedure, shortened: as §1

[1] = target: POU1 (OCT1 POU domain);BOB1 (OBF1, OCA-B) (human;human, UniProt P14859;Q16633 260-458;1-256, |); experiment: EMSA-SELEX-seq; with BOB1 (ternary complex band); 20 mM Tris-HCl pH 7.6, 140 mM NaCl, 10% glycerol, 0.5 mM EDTA, 0.05% Triton X-100, 0.1 mg/mL BSA, 0.1 mg/mL poly(dI-dC), 5 mM DTT, room temperature, 20 min; high values mean tight binding; conditions: protein: recombinant;recombinant; copies: 1;1; dsDNA, one strand shown
Procedure, shortened: as §1

[2] = target: T2, POU2 (OCT2 POU domain);BOB1 (OBF1, OCA-B) (human;human, UniProt P09086;Q16633 175-386;1-256, |); experiment: as above; conditions: protein: recombinant;recombinant; copies: 1;1; dsDNA, one strand shown
T2 sequence 1: T1 sequence
T2 sequence 2: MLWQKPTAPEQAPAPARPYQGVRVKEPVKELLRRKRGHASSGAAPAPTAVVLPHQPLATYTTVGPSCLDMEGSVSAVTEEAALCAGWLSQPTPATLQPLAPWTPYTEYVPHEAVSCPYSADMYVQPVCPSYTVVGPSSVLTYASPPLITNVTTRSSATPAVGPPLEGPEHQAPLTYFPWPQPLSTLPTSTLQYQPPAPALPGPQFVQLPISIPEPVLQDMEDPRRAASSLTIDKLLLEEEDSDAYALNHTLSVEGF
Procedure, shortened: as §1

Sequence of POU1 (OCT1 POU domain) (P14859 260-458): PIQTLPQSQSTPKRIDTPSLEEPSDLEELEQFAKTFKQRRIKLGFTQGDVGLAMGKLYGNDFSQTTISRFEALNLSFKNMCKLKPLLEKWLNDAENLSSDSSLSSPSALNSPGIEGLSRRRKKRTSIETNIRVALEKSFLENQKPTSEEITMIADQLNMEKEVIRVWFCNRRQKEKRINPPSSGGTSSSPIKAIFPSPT

Row | Sequence | binding signal (POU1 (OCT1 POU domain)) | binding signal (POU2 (OCT2 POU domain)) | binding signal [1] | binding signal [2]
1 | AATCAAAA | 0.122 % of ANNNNAAN 8-mers | 0.099 % of ANNNNAAN 8-mers | 0.142 % of ANNNNAAN 8-mers | 0.0792 % of ANNNNAAN 8-mers
2 | AGACTAAT | 0.0744 % of ANNNNAAN 8-mers | 0.102 % of ANNNNAAN 8-mers | 0.0507 % of ANNNNAAN 8-mers | 0.066 % of ANNNNAAN 8-mers
3 | ACGTGAAC | 0.0153 % of ANNNNAAN 8-mers | 0.0247 % of ANNNNAAN 8-mers | 0.0215 % of ANNNNAAN 8-mers | 0.0206 % of ANNNNAAN 8-mers
4 | ATGTTAAA | 0.212 % of ANNNNAAN 8-mers | 0.216 % of ANNNNAAN 8-mers | 0.0956 % of ANNNNAAN 8-mers | 0.0892 % of ANNNNAAN 8-mers
5 | ATTTGAAT | 1.84 % of ANNNNAAN 8-mers | 1.5 % of ANNNNAAN 8-mers | 1.92 % of ANNNNAAN 8-mers | 2.32 % of ANNNNAAN 8-mers
6 | ACCACAAA | 0.0141 % of ANNNNAAN 8-mers | 0.0196 % of ANNNNAAN 8-mers | 0.014 % of ANNNNAAN 8-mers | 0.0198 % of ANNNNAAN 8-mers
7 | AGCTAAAC | 0.0187 % of ANNNNAAN 8-mers | 0.0236 % of ANNNNAAN 8-mers | 0.0265 % of ANNNNAAN 8-mers | 0.0256 % of ANNNNAAN 8-mers
8 | AGGAAAAT | 0.287 % of ANNNNAAN 8-mers | 0.2 % of ANNNNAAN 8-mers | 0.507 % of ANNNNAAN 8-mers | 0.347 % of ANNNNAAN 8-mers
9 | AAGTTAAG | 0.0568 % of ANNNNAAN 8-mers | 0.0742 % of ANNNNAAN 8-mers | 0.0539 % of ANNNNAAN 8-mers | 0.0636 % of ANNNNAAN 8-mers
10 | ACGTAAAG | 0.0416 % of ANNNNAAN 8-mers | 0.0409 % of ANNNNAAN 8-mers | 0.0667 % of ANNNNAAN 8-mers | 0.0479 % of ANNNNAAN 8-mers
11 | ATGCTAAA | 0.273 % of ANNNNAAN 8-mers | 0.293 % of ANNNNAAN 8-mers | 0.0691 % of ANNNNAAN 8-mers | 0.0817 % of ANNNNAAN 8-mers
12 | AGCGCAAA | 0.0263 % of ANNNNAAN 8-mers | 0.0305 % of ANNNNAAN 8-mers | 0.0324 % of ANNNNAAN 8-mers | 0.0215 % of ANNNNAAN 8-mers
13 | ATTCCAAT | 0.0767 % of ANNNNAAN 8-mers | 0.11 % of ANNNNAAN 8-mers | 0.057 % of ANNNNAAN 8-mers | 0.0751 % of ANNNNAAN 8-mers
14 | ACACTAAG | 0.0179 % of ANNNNAAN 8-mers | 0.0219 % of ANNNNAAN 8-mers | 0.0226 % of ANNNNAAN 8-mers | 0.0289 % of ANNNNAAN 8-mers
15 | ACATTAAA | 0.104 % of ANNNNAAN 8-mers | 0.125 % of ANNNNAAN 8-mers | 0.0624 % of ANNNNAAN 8-mers | 0.0611 % of ANNNNAAN 8-mers
16 | AGTGCAAG | 0.0187 % of ANNNNAAN 8-mers | 0.0311 % of ANNNNAAN 8-mers | 0.0238 % of ANNNNAAN 8-mers | 0.0264 % of ANNNNAAN 8-mers

Row | Sequence | binding signal (POU1 (OCT1 POU domain)) | binding signal (POU2 (OCT2 POU domain)) | binding signal [1] | binding signal [2]
17 | ACGCAAAC | 0.0614 % of ANNNNAAN 8-mers | 0.0437 % of ANNNNAAN 8-mers | 0.103 % of ANNNNAAN 8-mers | 0.0512 % of ANNNNAAN 8-mers
18 | AATAAAAA | 0.137 % of ANNNNAAN 8-mers | 0.132 % of ANNNNAAN 8-mers | 0.125 % of ANNNNAAN 8-mers | 0.0958 % of ANNNNAAN 8-mers
19 | ACGGGAAC | 0.0225 % of ANNNNAAN 8-mers | 0.027 % of ANNNNAAN 8-mers | 0.0215 % of ANNNNAAN 8-mers | 0.0231 % of ANNNNAAN 8-mers
20 | ATTGGAAG | 0.0309 % of ANNNNAAN 8-mers | 0.0547 % of ANNNNAAN 8-mers | 0.0371 % of ANNNNAAN 8-mers | 0.0438 % of ANNNNAAN 8-mers
21 | ACATAAAG | 0.0934 % of ANNNNAAN 8-mers | 0.108 % of ANNNNAAN 8-mers | 0.0663 % of ANNNNAAN 8-mers | 0.0759 % of ANNNNAAN 8-mers
22 | AGCTTAAT | 0.0645 % of ANNNNAAN 8-mers | 0.0972 % of ANNNNAAN 8-mers | 0.0449 % of ANNNNAAN 8-mers | 0.0578 % of ANNNNAAN 8-mers
23 | AGGCCAAG | 0.0271 % of ANNNNAAN 8-mers | 0.0334 % of ANNNNAAN 8-mers | 0.0312 % of ANNNNAAN 8-mers | 0.0264 % of ANNNNAAN 8-mers
24 | AGAATAAC | 0.0534 % of ANNNNAAN 8-mers | 0.0673 % of ANNNNAAN 8-mers | 0.0312 % of ANNNNAAN 8-mers | 0.0487 % of ANNNNAAN 8-mers
25 | AGGTCAAG | 0.0297 % of ANNNNAAN 8-mers | 0.042 % of ANNNNAAN 8-mers | 0.0277 % of ANNNNAAN 8-mers | 0.0289 % of ANNNNAAN 8-mers
26 | AGGGCAAT | 0.0442 % of ANNNNAAN 8-mers | 0.0558 % of ANNNNAAN 8-mers | 0.0457 % of ANNNNAAN 8-mers | 0.0611 % of ANNNNAAN 8-mers
27 | AGTGAAAG | 0.0469 % of ANNNNAAN 8-mers | 0.0409 % of ANNNNAAN 8-mers | 0.0624 % of ANNNNAAN 8-mers | 0.0504 % of ANNNNAAN 8-mers
28 | ACGGGAAG | 0.0332 % of ANNNNAAN 8-mers | 0.0339 % of ANNNNAAN 8-mers | 0.0254 % of ANNNNAAN 8-mers | 0.0347 % of ANNNNAAN 8-mers
29 | ATGGCAAT | 0.0545 % of ANNNNAAN 8-mers | 0.0719 % of ANNNNAAN 8-mers | 0.0484 % of ANNNNAAN 8-mers | 0.0578 % of ANNNNAAN 8-mers
30 | AATATAAC | 0.05 % of ANNNNAAN 8-mers | 0.0817 % of ANNNNAAN 8-mers | 0.0589 % of ANNNNAAN 8-mers | 0.0578 % of ANNNNAAN 8-mers
31 | ATCAAAAA | 0.061 % of ANNNNAAN 8-mers | 0.0702 % of ANNNNAAN 8-mers | 0.0851 % of ANNNNAAN 8-mers | 0.0636 % of ANNNNAAN 8-mers
32 | ACCCTAAG | 0.0118 % of ANNNNAAN 8-mers | 0.0178 % of ANNNNAAN 8-mers | 0.0133 % of ANNNNAAN 8-mers | 0.0107 % of ANNNNAAN 8-mers
